Compounds with a hit are over-represented: about 6.6% of the library has one in this group of screens.
Mdm2 MdmX PPI: human Mdm2/MdmX binding inhibition; O15151+Q00987; SaOS-2 split-luciferase Mdm2/MdmX complementation, luminescence; inhibition, % at 8 µM; 3% of 330,000 active; AID 485346;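 active = inhibition of at least 50% at 8 µM in the primary screen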
Target sequence (O15151 whole entry, looked up): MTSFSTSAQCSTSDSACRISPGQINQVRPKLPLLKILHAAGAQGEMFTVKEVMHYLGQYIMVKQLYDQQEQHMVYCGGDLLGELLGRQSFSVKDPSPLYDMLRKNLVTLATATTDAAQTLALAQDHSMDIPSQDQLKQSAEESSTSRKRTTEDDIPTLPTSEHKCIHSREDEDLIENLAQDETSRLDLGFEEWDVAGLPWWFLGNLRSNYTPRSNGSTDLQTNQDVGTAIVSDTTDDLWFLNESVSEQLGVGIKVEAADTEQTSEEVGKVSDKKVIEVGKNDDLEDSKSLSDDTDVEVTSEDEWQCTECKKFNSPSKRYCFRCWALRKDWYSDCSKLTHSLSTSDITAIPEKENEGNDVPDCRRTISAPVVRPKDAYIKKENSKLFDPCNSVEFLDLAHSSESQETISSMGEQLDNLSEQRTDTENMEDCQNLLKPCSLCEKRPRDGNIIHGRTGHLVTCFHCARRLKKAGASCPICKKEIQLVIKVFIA
Target sequence (Q00987 whole entry, looked up): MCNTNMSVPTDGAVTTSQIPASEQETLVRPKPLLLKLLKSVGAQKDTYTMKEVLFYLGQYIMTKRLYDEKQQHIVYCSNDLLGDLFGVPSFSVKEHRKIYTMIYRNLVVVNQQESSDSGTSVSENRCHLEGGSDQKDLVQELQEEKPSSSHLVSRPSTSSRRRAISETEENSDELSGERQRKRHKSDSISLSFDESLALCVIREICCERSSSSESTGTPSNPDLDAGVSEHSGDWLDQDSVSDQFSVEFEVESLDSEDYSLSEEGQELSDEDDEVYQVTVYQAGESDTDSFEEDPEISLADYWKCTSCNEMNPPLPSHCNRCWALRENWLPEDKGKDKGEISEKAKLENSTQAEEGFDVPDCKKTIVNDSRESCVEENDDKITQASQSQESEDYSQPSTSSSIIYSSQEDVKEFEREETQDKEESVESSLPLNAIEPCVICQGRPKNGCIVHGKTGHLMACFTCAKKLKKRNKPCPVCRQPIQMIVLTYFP
GRIN3A LBD mod: modulates the human NR3A ligand-binding domain; NR3A LBD differential scanning fluorimetry, Tm shift; 0% = protein alone, 100% = glycine-bound protein; Tm shift relative to glycine control, % at 25 µM; 2.5% of 340,000 active; AID 1259313;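 active = melting temperature shift of at least 10% of the positive control shift, at one fixed dose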
Gli-Sufu block: Gli-Sufu pathway antagonism | Sufu-KO-LIGHT fibroblasts, Gli luciferase reporter luminescence | 0.74% of 340,000 active | inhibition, % at 5 µM | AID 588413;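 active = inhibition above about 55%, limit read from the data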
Beta cell apopt: beta cell apoptosis inhibition; protection from apoptosis, % (test concentration not listed); 0.8% of 300,000 active; INS-1E cytokine-induced death, ATP luminescence, 48 h; percent of positive-control rescue, neutral wells zero; AID 435005;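 active = Every replicate reaches about 75%, or at least half do and their mean reaches it too, limit read from the data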;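 also: higher means more ATP so stronger rescue from cytokine killing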
MPTP block: permeability transition pore inhibition; isolated mouse mitochondria, Ca2+ swelling absorbance, 30 min; inhibition, % at 10 µM; 1.4% of 360,000 active; AID 602449;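 active = inhibition of 50% or more, scaled per plate between neutral and stimulator controls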
CSC inhib: blocks cancer stem cells; cancer stem cell-like cells viability, luminescence; inhibition, % at 7.5 µM; 1.1% of 300,000 active; AID 2717; in the data active = inhibition above about 75%; tested in HMLE shEcad cells
Each line names hits and unclear results; the compound was inactive in the other large screens.

CCCc1nnc(NC(=O)CCC(=O)N2CCN(Cc3cc(F)ccc3OC)CC2)s1	none
CCOC(=O)C(=O)NNc1ccc(Cl)cc1	CSC inhib 81.8
CCN(C(=O)COC(=O)c1c(-c2ccccc2)noc1C)c1c(N)n(Cc2ccccc2)c(=O)[nH]c1=O	GRIN3A LBD mod 14.5 (no result: CSC inhib)
O=C(NNc1ccc(Cl)cc1)c1cccs1	CSC inhib 95.9
CC(=O)Nc1cccc(NC(=O)CSc2ncc(C(=O)Nc3ccc(F)cc3)c(=O)n2C)c1	GRIN3A LBD mod 18.1
CC(=O)c1c(C)[nH]c(C(=O)N(C)CC(=O)Nc2ccc(Cl)c(C(F)(F)F)c2)c1C	none
Cc1cc(O)c(-c2cc(C(=O)Nc3cccnc3)[nH]n2)cc1C	GRIN3A LBD mod 26.5
Nc1ccc(-c2cc(-c3ccc(N)cc3)nc(-c3ccccc3)n2)cc1	GRIN3A LBD mod 25
Cc1ccc(S(=O)(=O)NC(=O)COc2ccc([N+](=O)[O-])cc2)cc1	GRIN3A LBD mod 17
CCCc1c(C(=O)NNc2ccc(C)cc2)cnn1-c1ccccc1	CSC inhib 93
CCCCOc1ccc(NC(=O)CN2CCN(Cc3ccccc3)CC2)cc1	none (no result: Gli-Sufu block)
CC1(C(=O)O)CCC(C(=O)N2CCCCC2)C1(C)C (stereo unspecified)	none (no result: Gli-Sufu block)
O=C(CN1CCN(CC(=O)Nc2ccc3c(c2)OC2(CCCCC2)O3)CC1)Nc1cccc(F)c1	none (no result: Mdm2 MdmX PPI, Beta cell apopt, CSC inhib)
Cc1cc(C(=O)COC(=O)c2ccncc2)c(C)n1Cc1ccco1	none
CN=C(C[N+](=O)[O-])NCCSCc1ccc(CN(C)C)o1	none (no result: Beta cell apopt, MPTP block, CSC inhib)
CC(=O)Nc1cccc(/C(C)=N/Nc2nc3ccccc3s2)c1	GRIN3A LBD mod 31
COc1ccc(NC(=O)c2cc(OC)c(OC)c(OC)c2)cn1	none
COCCNC(=O)c1c[nH]c2ccc(S(=O)(=O)N3CCc4ccccc43)cc2c1=O	CSC inhib 84.3
Cc1cc(NC(=O)c2ccc(NC(=O)C3CCCO3)cc2)ccc1Br (stereo unspecified)	GRIN3A LBD mod 11
C=CCn1c(NC(=O)c2ccc(C)cc2)nc2ccccc21	none
Clc1ccc(-c2csc(Nc3cccnc3)n2)cc1	GRIN3A LBD mod 14.6
COc1ccc(OC)c(-c2c3cc(O)c(=O)cc-3oc3cc(O)c(O)cc23)c1	CSC inhib 95 (no result: Mdm2 MdmX PPI)
CC(=O)Nc1ccc(N2C(=O)c3ccc(C(=O)Nc4nnc(SCc5ccc(F)cc5)s4)cc3C2=O)cc1	GRIN3A LBD mod 10
COc1ccc(NC(=O)CC2C(=O)N(c3ccc(Cl)cc3)C(=S)N2NC(=O)c2cccc(F)c2)cc1 (stereo unspecified)	GRIN3A LBD mod 15.9
COc1cccc(NC(=O)CSc2nnc(NC(=O)C3CCC3)s2)c1	GRIN3A LBD mod 12
COc1ccc(Cl)cc1NC(=S)NCCc1c[nH]c2ccccc12	GRIN3A LBD mod 28.7
COc1ccc(NS(=O)(=O)c2ccc(O)c(C(=O)OCC(=O)Nc3ccc4c(c3)OCCO4)c2)cc1	GRIN3A LBD mod 19.1 (no result: Beta cell apopt)
O=C(N/N=C\c1ccc2c(c1)OCO2)c1ccc(Cn2cc(Br)c([N+](=O)[O-])n2)o1	CSC inhib 84
S=C(NCCc1ccccc1)NCCc1ccccc1	GRIN3A LBD mod 26
O=C(N/N=C/c1c[nH]c2ccccc12)c1ccc(Br)cc1	GRIN3A LBD mod 29.8
Cc1cccc(N=C2NN=C(c3ccc4c(c3)OCCO4)CS2)c1	none
COc1ccc(-c2cc(C(=O)N3CCN(c4ccccc4O)CC3)c3ccccc3n2)cc1	none
CCCC(=O)N(CCN(C(=O)CCC)c1ccccc1)c1ccccc1	Beta cell apopt 79
CCCCNS(=O)(=O)CCNCc1ccc(OC)cc1	none (no result: Beta cell apopt, CSC inhib)
Clc1ccc(-c2c[n+](Cc3ccc(Br)cc3)c3n2CCCCC3)cc1	none
CC(C)CC1NC(=O)c2ccccc2-n2c1nc1ccc(F)cc1c2=O (stereo unspecified)	none (no result: GRIN3A LBD mod, Gli-Sufu block, MPTP block)
O=C1CCC(C(=O)Nc2cccc(S(=O)(=O)Nc3ccccc3F)c2)=NN1	GRIN3A LBD mod 13
C=CCNC(=O)c1c(CSc2ccc(Cl)cc2)noc1C(=O)NCc1ccccc1	none
C/C(=C\C(=O)c1ccc(Br)cc1)NNC(=O)c1ccc(O)cc1	none (no result: Beta cell apopt)
Cc1cc(C)c(C(N)=O)c(SCC(=O)c2cc(C)c(C)cc2C)n1	none
Cc1cc2[nH]c(=O)c(=O)[nH]c2cc1S(=O)(=O)N1CCC(C)CC1	none (no result: CSC inhib)
c1ccc(-n2ncc3c(NCc4ccc5c(c4)OCO5)ncnc32)cc1	none
CC(=O)Nc1ccc(S(=O)(=O)N2CCSC2c2ccco2)cc1 (stereo unspecified)	none
O=C(N/C=C/c1ccccc1)Nc1ccc(Cl)cc1	GRIN3A LBD mod 11
CCCc1cc(=O)oc2cc(C)cc(OCC(=O)NCCCN3CCCC3=O)c12	none
O=C(COC(=O)/C=C/c1ccccc1)NCc1ccccc1Cl	none (no result: CSC inhib)

Assay outcomes: PubChem BioAssay, several laboratories
